# Screening data deposited in PubChem by Broad Institute.
# ARNT-TACC3 inh: disruptors of ARNT/TACC3 protein interaction, primary screen, biochemical, AlphaScreen, single concentration | Transforming acidic coiled-coil-containing protein 3 (Homo sapiens), Q9Y6A5 | AlphaScreen His-ARNT PAS-B/GST-TACC3 binding, luminescence; TACC3 fragment carries E629A point mutation | inhibition, % at 9.99 µM | hit rate 0.66% among 390,000 | AID 623870, 2012;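 active = mean inhibition of replicates at least 50% and at least half of replicates each reaching 50%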;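 note: 0% = complete ARNT plus TACC3 wells and 100% = ARNT alone without TACC3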
# NSD2 HMT inh: NSD2 histone methyltransferase inhibitors, primary screen, biochemical, AlphaScreen, single concentration, set 2; Histone-lysine N-methyltransferase NSD2 (Homo sapiens), O96028; NSD2 peptide methylation, 120 min; inhibition, % at 12.5 µM; hit rate 0.54% among 310,000; AID 743445, 2014; in the data active = inhibition above about 50%
# Target sequence (O96028 whole entry, looked up): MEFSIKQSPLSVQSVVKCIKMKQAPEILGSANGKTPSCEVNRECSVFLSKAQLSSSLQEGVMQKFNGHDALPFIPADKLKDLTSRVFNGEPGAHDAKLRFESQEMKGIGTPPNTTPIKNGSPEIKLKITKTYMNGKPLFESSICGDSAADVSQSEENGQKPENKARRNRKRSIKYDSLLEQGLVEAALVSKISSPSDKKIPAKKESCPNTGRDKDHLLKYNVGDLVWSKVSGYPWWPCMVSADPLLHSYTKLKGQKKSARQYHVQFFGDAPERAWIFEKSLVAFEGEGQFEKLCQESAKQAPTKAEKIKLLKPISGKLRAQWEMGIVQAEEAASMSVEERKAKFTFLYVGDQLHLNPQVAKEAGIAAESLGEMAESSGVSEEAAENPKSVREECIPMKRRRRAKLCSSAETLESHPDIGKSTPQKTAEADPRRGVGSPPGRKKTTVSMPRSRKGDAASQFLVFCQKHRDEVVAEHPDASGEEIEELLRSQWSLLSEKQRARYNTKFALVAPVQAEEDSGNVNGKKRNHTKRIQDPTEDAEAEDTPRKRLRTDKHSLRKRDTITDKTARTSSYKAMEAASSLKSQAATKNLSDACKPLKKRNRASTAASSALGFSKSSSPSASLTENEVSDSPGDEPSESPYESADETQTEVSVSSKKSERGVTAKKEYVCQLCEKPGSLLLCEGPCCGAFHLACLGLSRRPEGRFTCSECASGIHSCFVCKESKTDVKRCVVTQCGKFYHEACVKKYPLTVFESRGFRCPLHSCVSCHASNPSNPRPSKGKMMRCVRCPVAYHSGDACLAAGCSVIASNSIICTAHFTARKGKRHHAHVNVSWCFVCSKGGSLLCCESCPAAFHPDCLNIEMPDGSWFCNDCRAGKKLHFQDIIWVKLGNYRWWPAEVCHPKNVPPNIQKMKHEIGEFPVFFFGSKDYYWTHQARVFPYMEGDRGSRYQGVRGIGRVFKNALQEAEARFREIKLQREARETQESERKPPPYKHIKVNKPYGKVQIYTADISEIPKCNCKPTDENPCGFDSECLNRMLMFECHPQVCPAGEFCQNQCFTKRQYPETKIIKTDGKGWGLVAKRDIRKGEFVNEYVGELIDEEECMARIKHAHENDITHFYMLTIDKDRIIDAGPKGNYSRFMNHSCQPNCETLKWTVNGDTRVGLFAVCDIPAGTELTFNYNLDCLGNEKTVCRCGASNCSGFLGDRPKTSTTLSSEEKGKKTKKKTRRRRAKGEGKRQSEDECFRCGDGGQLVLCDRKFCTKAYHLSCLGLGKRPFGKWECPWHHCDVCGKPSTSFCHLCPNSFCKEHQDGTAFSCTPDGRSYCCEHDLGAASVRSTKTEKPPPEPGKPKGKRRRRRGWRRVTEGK
# Casp6 inh: human caspase-6 inhibitors, primary screen, biochemical, VEID-R110 fluorescence, single point, set 2. P55212. purified caspase-6, Z-VEID-R110 cleavage fluorescence. AID 686996, 2013. inhibition, % at 12.5 µM. hit rate 0.53% among 350,000;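 active = mean inhibition across replicates at least about 35%, with every replicate also reaching that limit, limit read from the data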;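 note: 0% = median of neutral control wells and 100% = no fluorescence left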
# PfHsp90 set2: growth inhibition of PfHsp90-expressing yeast, primary screen, antimalarial PfHsp90 inhibitor project, S. cerevisiae, BacTiter-Glo luminescence, single point, set 2; BacTiter-Glo ATP, 48 h; yeast lacking PDR1 and PDR3 efflux regulators; inhibition, % at 9.4 µM; hit rate 0.32% among 310,000;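 active = every replicate shows inhibition above about 80%, whatever the replicate mean, limit read from the data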;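 note: 0% = DMSO neutral controls and 100% = 20 µM radicicol positive controls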
# SIRT5 block: SIRT5 desuccinylase inhibitors, primary screen, biochemical, fluorescence imaging, single point, set 5. Purified SirT5, succinyl-peptide AMC, trypsin-coupled fluorescence. inhibition, % at 15 µM. AID 652115, 2013. NAD-dependent protein deacylase sirtuin-5, mitochondrial (Homo sapiens), Q9NXA8. hit rate 1.1% among 330,000; in the data active = inhibition above about 15%
# The depositor's hits bear a star; x = no result shown; + = active, no number; ! = not active in a repeat. Hits are enriched below; roughly 2.1% of the tested compounds scored in any of these assays.
SMILES,ARNT-TACC3 inh,NSD2 HMT inh,Casp6 inh,PfHsp90 set2,SIRT5 block
C[C@@H]1CN([C@@H](C)CO)C(=O)c2cc(-c3cccc(F)c3)cnc2O[C@@H]1CN(C)Cc1cccnc1,1,x,-3,x,-5
COc1ccc(NC(=S)N(CCCN2CCN(C)CC2)Cc2cccs2)cc1,85*,-1,x,-16,x
C[C@@H]1CN([C@@H](C)CO)C(=O)c2cc(NS(=O)(=O)c3ccccc3)ccc2O[C@@H](C)CCCCO[C@H]1CN(C)Cc1ccc(C(F)(F)F)cc1,3,x,1,x,18*
CCNC(=O)Nc1ccc2c(c1)C(=O)N(C)[C@H]1CC[C@@H](CC(=O)N[C@H](C)c3ccccc3)O[C@H]1CO2,+,x,3,x,6
COc1ccccc1-c1ccc2n(c1=O)C[C@H]1[C@H](CO)[C@@H](C(=O)NCc3ccccc3F)N[C@@H]21,9,x,-3,x,-5
Nc1cc(-c2ccc(Br)cc2)[nH]n1,2,1,0,23,-5
C[C@H](CO)N1C[C@H](C)[C@H](CN(C)C)Oc2ccc(NC(=O)NC3CCCCC3)cc2CC1=O,-2,x,-2,x,0
O=C(/C=C/c1ccco1)N(Cc1ccc(Cl)cc1)C1CCS(=O)(=O)C1 (centres undefined),-1,3,5,-13,57*
COC(=O)C[C@H]1CC[C@@H](NS(=O)(=O)c2ccc(OC)cc2)[C@H](CO)O1,48*,x,0,x,-1
CC(C)NC(=O)Nc1ccc2c(c1)C(=O)N([C@H](C)CO)C[C@H](C)[C@H](CN(C)Cc1ccc(-c3ccccc3)cc1)O2,x,x,0,x,31*
Cn1ncc(Cl)c1C(=O)N/N=C/c1ccccn1,66*,-4,-2,-13,22*
COC(=O)N1C(=O)[C@@](c2ccc(Cl)cc2)(C(C)C)N1C(=O)OC,x,12,x,x,x
Cc1cc(C)n(CCc2nc(-c3ccco3)cs2)n1,-1,-4,58*,0,8
CCC(=O)N1CC[C@@H]2[C@H](CO)Nc3ccc(-c4cccc(C#N)c4)cc3[C@@H]21,8,x,x,x,x
C[C@H](CO)N1C[C@H](C)[C@H](CN(C)C(=O)Cc2cccnc2)Oc2cc(C3=CCCCC3)ccc2S1(=O)=O,1,x,1,x,-1
OC(CNCCC1C=Nc2ccccc21)Cn1c2ccc(Cl)cc2c2cc(Cl)ccc21 (centres undefined),10,-1,x,105*,x
COc1ccc(NC(=O)Nc2cccc3c2O[C@H](CN(C)S(=O)(=O)c2ccccc2)[C@H](C)CN([C@H](C)CO)C3=O)cc1,9,x,-4,x,4
COc1cccc(/C=N/Nc2nc(C)cc(=O)[nH]2)c1OC,-12,-3,42*,-2,-1
C[C@H](CO)N1C[C@H](C)[C@H](CN(C)C(=O)Nc2cccc3ccccc23)Oc2c(NS(=O)(=O)c3cccs3)cccc2C1=O,32,x,0,x,2
O=C(CN1CCN(S(=O)(=O)c2ccc(F)cc2)CC1)c1ccc(O)c(O)c1,5,x,5,14,-1
CO[C@@H]1CN(C)C(=O)c2ccc(NC(=O)C3CC3)cc2OC[C@@H](C)N(CCC(F)(F)F)C[C@H]1C,x,x,4,x,15
COC(=O)c1ccc(NC(=O)CCS(=O)(=O)c2ccc(Br)s2)cc1,-6,-1,x,x,x
CO[C@@H]1CN(C)C(=O)c2cc(NC(=O)c3ccccc3F)ccc2OC[C@H](C)NC[C@H]1C,-1,x,4,x,1
CC(=O)N1CC2(C1)[C@@H](c1ccc(-c3ccccc3C)cc1)[C@@H](CO)N2C(=O)CC1CC1,x,x,-1,x,7
Cc1noc(C)c1NC(=O)N[C@H]1CC[C@H](CC(=O)N2CCN(C)CC2)O[C@@H]1CO,-2,x,3,x,0
SMILES,ARNT-TACC3 inh,NSD2 HMT inh,Casp6 inh,PfHsp90 set2,SIRT5 block
O=C(c1ccccn1)N1CC2(C1)[C@H](c1ccccc1)[C@H](CO)N2Cc1ccc(Cl)cc1,x,x,1,x,3
CCOC(=O)c1c(CS(=O)(=O)c2ccccc2)n(C)c2cc(Br)c(O)cc12,1,-2,-4,12,18*
O=C(O)COc1ccccc1/C=C1\SC(=S)N(NC(=O)c2ccccc2O)C1=O,51*,x,15,-18,21*
CCC(=O)Nc1ccc2c(c1)C(=O)N(C)C[C@@H](OC)[C@@H](C)CN(CCC(F)(F)F)[C@H](C)CO2,-4,x,-3,x,16*
Cc1cc(/C=N/NC(=O)c2ccccn2)c(C)n1-c1cccc([N+](=O)[O-])c1,68*,4,-4,0,2
COc1ccc2c3c(n(C)c2c1)[C@@H](CO)N(S(=O)(=O)c1ccc(C)cc1)CC31CCN(S(=O)(=O)c2ccc(C)cc2)CC1,x,x,2,x,8
O=C([C@H]1[C@H](CO)[C@H]2Cn3c(cccc3=O)[C@H]2N1CCC(F)(F)F)N1CCCCC1,+,x,16,x,10
CCCC#Cc1ccc2c(c1)O[C@@H](CN(C)C)[C@@H](C)CN([C@H](C)CO)S2(=O)=O,-9,x,0,x,-2
O=C(COc1ccc(Cl)cc1Cl)Nc1nnc(C2=COCCO2)o1,24,-4,1,28,0
Cn1c(=O)n2n(c1=O)[C@H](C1CC1)C=C1CN3[C@@H]([C@H](Cc4ccccc4)OC(=O)[C@@H]3Cc3ccccc3)[C@@H]12,x,x,-1,x,-1
O=C(C=Cc1cccc(O)c1)c1ccccc1O,-2,-1,7,104*,-3
Cc1ccc(C(=O)NC(=S)NNC(=O)CCN2CCOCC2)cc1,40*,-16,3,2,0
CCNc1nc(NCC)nc(C(=O)OCCO)n1,49*,x,-1,-14,1
CN(C)C(=O)C[C@H]1CC[C@H]2[C@H](COc3ccc(NC(=O)C4CCCC4)cc3C(=O)N2C)O1,x,x,0,x,1
COc1ccc2c3c(n(C)c2c1)[C@H](CO)N(C(=O)c1ccc(F)cc1)CC31CCN(CC2CCOCC2)CC1,x,x,1,x,0
Oc1cccc(NC(=S)N=Nc2c(O)[nH]c3ccccc23)c1,54*,3,9,-11,3
